Test results published in the supplement of paper PMC10127200.
Counter-ions that a name gives are not always drawn.

Tests used:
Assay in all cases: Euclidean distance of Cell Painting phenotypic profile (signed KS, 77 features) to DMSO centroid (dimensionless distance); 5 or 10 uM (library dependent); higher = stronger phenotypic change vs DMSO (phenoactivity)
Conditions in all cases: 48 h
786-O = system: 786-O
Procedure, shortened: (§1)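 Five cancer lines and a healthy fibroblast line received library compounds at 10 or 5 uM (library-dependent, 0.1% DMSO final) for 48 h. Stained cells were imaged confocally at 20X (9 fields/well). Harmony extracted 77 features, each scored as a signed Kolmogorov-Smirnov statistic against same-plate vehicle wells. Profiles were plate-position corrected, correlation-weighted and replicate-averaged at the top dose. Phenoactivity is the Euclidean distance from each profile to the median vehicle profile.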

A549 = system: A549
Procedure, shortened: as §1

DU145 = system: DU145
Procedure, shortened: as §1

FB = system: FB
Procedure, shortened: as §1

HEPG2 = system: HEPG2
Procedure, shortened: as §1

OVCAR4 = system: OVCAR4
Procedure, shortened: as §1

Row | SMILES | Euclidean distance (786-O) | Euclidean distance (A549) | Euclidean distance (DU145) | Euclidean distance (FB) | Euclidean distance (HEPG2) | Euclidean distance (OVCAR4)
1 | CC12CC3CC(C)(C1)CC(N)(C3)C2 [Memantine HCl] | 1.1 | 0.654 | 1.66 | 1.03 | 1.95 | 1.51
2 | CN(C)/N=N/c1[nH]cnc1C(N)=O [Dacarbazine] | 1.42 | 0.981 | 1.94 | 1.25 | 2.73 | 0.871
3 | COC(=O)N[C@H](C(=O)N1CCC[C@H]1c1ncc(-c2ccc(-c3ccc(-c4cnc([C@@H]5CCCN5C(=O)[C@@H](NC(=O)OC)C(C)C)[nH]4)cc3)cc2)[nH]1)C(C)C | 1.52 | 1.63 | 1.12 | 1 | 0.904 | 1.5
4 | CN1CCC(=C2c3ccccc3C=Cc3ccccc32)CC1 [Cyproheptadine hydrochloride] | 0.781 | 1.06 | 1.24 | 1.89 | 2.26 | 0.968
5 | CNCC[C@@H](Oc1ccccc1C)c1ccccc1 [Atomoxetine HCl] | 1.37 | 1.23 | 0.627 | 0.866 | 0.422 | 1.22
6 | CN1CCc2c(c3ccccc3n2Cc2ccc(C(=O)NO)cc2)C1 [Tubastatin A HCl] | 0.602 | 0.832 | 0.783 | 1.34 | 0.601 | 0.657
7 | C#C[C@]1(O)CC[C@H]2[C@@H]3CCc4cc(OC5CCCC5)ccc4[C@H]3CC[C@@]21C [Quinestrol] | 1.6 | 1.26 | 1.69 | 1.48 | 0.902 | 1.67
8 | C1COC(NC(C2CC2)C2CC2)=N1 [Rilmenidine Phosphate] | 1.48 | 0.742 | 1.06 | 1.07 | 1.13 | 1.02
9 | Nc1nc(=O)n([C@@H]2CS[C@H](CO)O2)cc1F [Emtricitabine] | 1.06 | 0.783 | 0.954 | 0.924 | 0.432 | 1.08
10 | C=CC(=O)Nc1cccc(Nc2nc(Nc3ccc(Oc4ccnc(C(=O)NC)c4)cc3)ncc2F)c1 | 1.82 | 1.47 | 1.48 | 2.2 | 2.3 | 1.63
11 | C[C@@H]1O[C@@H](O[C@H]2[C@H](Oc3cc(O)c4c(c3)O[C@H](c3ccc(O)cc3)CC4=O)O[C@H](CO)[C@@H](O)[C@@H]2O)[C@H](O)[C@H](O)[C@H]1O [Naringin] | 1.25 | 1.01 | 0.644 | 1.2 | 0.575 | 1.74
12 | CC(=O)OCC1=C(C(=O)O)N2C(=O)[C@@H](NC(=O)Cc3cccs3)[C@H]2SC1 [Cephalothin] | 1.38 | 0.786 | 0.824 | 1.24 | 1.28 | 1.23
13 | COCCNCc1ccc(-c2cc3nccc(Oc4ccc(NC(=O)C5(C(=O)Nc6ccc(F)cc6)CC5)cc4F)c3s2)nc1 [Sitravatinib (MGCD516)] | 5.08 | 4.94 | 5.04 | 5.24 | 4.74 | 4.64
14 | Oc1cc(O)cc(/C=C/c2ccc(O)c(O)c2)c1 [Piceatannol] | 0.759 | 1.05 | 0.992 | 1.3 | 2.04 | 0.83
15 | COc1cc(N2CCC(N3CCN(C)CC3)CC2)ccc1Nc1ncc(Cl)c(Nc2ccccc2S(=O)(=O)C(C)C)n1 | 2.54 | 3.06 | 2.48 | 3.6 | 1.66 | 3.35
16 | Cn1c(=O)cc(N2CCC[C@@H](N)C2)n(Cc2cc(F)ccc2C#N)c1=O [Trelagliptin] | 0.94 | 0.495 | 0.985 | 0.998 | 0.668 | 0.953
17 | Cc1cccc(N(C)C(=S)Oc2ccc3ccccc3c2)c1 [Tolnaftate] | 1.29 | 0.815 | 1.01 | 0.908 | 1.96 | 1.36
18 | CNCCC(Oc1ccc(C(F)(F)F)cc1)c1ccccc1 (stereo unspecified) [Fluoxetine HCl] | 0.84 | 1.16 | 1.21 | 1.78 | 1.35 | 1.71
19 | CN1C2CCCC1CC(NC(=O)c1nn(C)c3ccccc13)C2 (stereo unspecified) [Granisetron HCl] | 1.32 | 0.903 | 1.37 | 1.04 | 1.27 | 1
20 | CC(=O)Nc1ccc(OC(=O)c2ccccc2OC(C)=O)cc1 [Benorylate] | 1.08 | 1.08 | 1.31 | 1.41 | 0.561 | 1.13
21 | CC/C(=C(/CC)c1ccc(O)cc1)c1ccc(O)cc1 [Diethylstilbestrol] | 0.795 | 0.688 | 0.96 | 0.826 | 0.721 | 0.682
22 | O=c1ccc2ccc(OCCCCN3CCN(c4cccc5sccc45)CC3)cc2[nH]1 [Brexpiprazole] | 1.47 | 1.82 | 2.84 | 1.52 | 2.28 | 1.15
23 | CCc1c(C)[nH]c2c1C(=O)C(CN1CCOCC1)CC2 (stereo unspecified) [Molindone hydrochloride] | 1.11 | 0.479 | 0.934 | 0.703 | 0.317 | 0.874

Row | SMILES | Euclidean distance (786-O) | Euclidean distance (A549) | Euclidean distance (DU145) | Euclidean distance (FB) | Euclidean distance (HEPG2) | Euclidean distance (OVCAR4)
24 | CN(C)Cc1ccc(S(=O)(=O)n2ccc(/C=C/C(=O)NO)c2)cc1 [Resminostat] | 2.67 | 2.99 | 2.58 | 3.52 | 2.9 | 2.81
25 | O=C(c1ccc(F)cc1)N1CCC[C@H](c2nc(-c3ccc(F)cc3)no2)C1 | 1.35 | 0.726 | 0.856 | 1.17 | 0.656 | 0.832
26 | O=C(O)CCNC(=O)c1ccc(/N=N/c2ccc(O)c(C(=O)O)c2)cc1 [Balsalazide disodium] | 0.73 | 0.808 | 0.796 | 0.76 | 0.576 | 0.971
27 | CC(C)c1onc(-c2c(Cl)cccc2Cl)c1COc1ccc(/C=C/c2cccc(C(=O)O)c2)c(Cl)c1 | 1.58 | 0.795 | 1.01 | 1.26 | 1.42 | 1.02
28 | CN(C)c1ccc(O)c2c1C[C@H]1C[C@H]3[C@H](N(C)C)C(O)=C(C(N)=O)C(=O)[C@@]3(O)C(O)=C1C2=O [Minocycline HCl] | 1.46 | 1.38 | 1.2 | 1.33 | 0.637 | 1.14
29 | CCN1CCN(C(=O)N[C@@H](C(=O)N[C@@H]2C(=O)N3C(C(=O)O)=C(CSc4nnnn4C)CS[C@H]23)c2ccc(O)cc2)C(=O)C1=O [Cefoperazone] | 1.77 | 0.776 | 0.917 | 1.45 | 0.854 | 1.24
30 | COc1cc2c(N3CCN(C(=O)Nc4ccc(OC(C)C)cc4)CC3)ncnc2cc1OCCCN1CCCCC1 [Tandutinib (MLN518)] | 0.691 | 1.73 | 1.35 | 2.68 | 1.52 | 1.12
31 | CNC(=O)Nc1ccc(-c2nc(N3CC4CCC(C3)O4)c3cnn(C4CCC5(CC4)OCCO5)c3n2)cc1 | 4.15 | 3.37 | 2.25 | 4.69 | 3.38 | 4.35
32 | CN1CCCN=C1/C=C/c1cccc(O)c1 [Oxantel Pamoate] | 0.869 | 0.907 | 0.598 | 0.7 | 0.882 | 0.824
33 | CC(=O)[C@H]1CC[C@H]2[C@@H]3C[C@H](C)C4=CC(=O)CC[C@]4(C)[C@H]3[C@@H](O)C[C@]12C [Medrysone] | 1.22 | 1.8 | 1.96 | 1.72 | 0.963 | 1.81
34 | Cc1c(C(=O)Nc2ccc(N3C[C@@H](C)O[C@@H](C)C3)nc2)cccc1-c1ccc(OC(F)(F)F)cc1 [LDE225 (NVP-LDE225.Erismodegib)] | 0.757 | 1.2 | 0.747 | 0.782 | 1.4 | 1.38
35 | O=C(NCCCNc1nc(Nc2cccc(NC(=O)N3CCCC3)c2)ncc1I)c1cccs1 | 2.35 | 4.29 | 3.26 | 3.8 | 2.12 | 4.44
36 | C[C@H]1O[C@@H](O[C@H]2CC[C@@]3(C)[C@@H](CC[C@]4(C)[C@@H]3C=C[C@]35OC[C@@]6(CCC(C)(C)C[C@H]63)[C@@H](O)C[C@]54C)[C@]2(C)CO)[C@H](O)[C@@H](O[C@@H]2O[C@H](CO)[C@@H](O)[C@H](O)[C@H]2O)[C@H]1O [Saikosaponin A] | 1.06 | 2.42 | 2.17 | 1.52 | 0.854 | 2.14
37 | CSc1ccc2c(c1)N(CCC1CCCCN1C)c1ccccc1S2 (stereo unspecified) [Thioridazine hydrochloride] | 2.83 | 2.98 | 2.37 | 3.14 | 3.33 | 2.62
38 | CN1C(=O)/C(=C2/C(=O)Nc3ccccc32)c2ccccc21 [Meisoindigo] | 1.94 | 2.33 | 0.82 | 2.24 | 1.8 | 1.35
39 | O=c1cc(N2CCOCC2)oc2c(-c3ccccc3)cccc12 | 1.73 | 1.09 | 1.16 | 1.79 | 1.66 | 2.16
40 | C=C1/C(=C\C=C2/CCC[C@]3(C)[C@@H]([C@H](C)/C=C/[C@@H](O)C4CC4)CC[C@@H]23)C[C@@H](O)C[C@@H]1O [Calcipotriene] | 0.625 | 1.01 | 0.941 | 2.13 | 0.91 | 1.51
41 | C#C[C@]1(O)CC[C@H]2[C@@H]3CCc4cc(OC)ccc4[C@H]3CC[C@@]21C [Mestranol] | 1.12 | 0.814 | 0.785 | 1.26 | 0.905 | 1.38
42 | C=CC[N+]1([C@H]2C[C@H]3[C@@H]4CC[C@H]5C[C@H](O)[C@@H](N6CCOCC6)C[C@]5(C)[C@H]4CC[C@]3(C)[C@H]2OC(C)=O)CCCC1 [Rocuronium Bromide] | 1.59 | 1.12 | 1.92 | 1.08 | 0.685 | 1.25
43 | CC(=O)OCC(COC(C)=O)OC(C)=O [Triacetin] | 1.28 | 0.762 | 1.03 | 1.11 | 1.02 | 0.787
44 | CC(C)CCCC(C)N (stereo unspecified) [Octodrine (2-Amino-6-methylheptan)] | 1.17 | 0.649 | 0.851 | 1.24 | 1.34 | 1.4
45 | CCC(=O)O[C@@H](O[P@](=O)(CCCCc1ccccc1)CC(=O)N1C[C@H](C2CCCCC2)C[C@H]1C(=O)O)C(C)C [Fosinopril Sodium] | 1.19 | 0.719 | 1.62 | 0.746 | 0.444 | 1.23
46 | CCCCN(CCCC)CC(O)c1cc(Cl)cc2c1-c1ccc(Cl)cc1/C2=C/c1ccc(Cl)cc1 (stereo unspecified) [Lumefantrine] | 1.17 | 1.42 | 0.953 | 0.94 | 0.895 | 0.763
